A number with no mark means an inactive call. A call without a number means that no potency is given here. Calls of active or inactive are those of the source. Calls follow the shape of the dose curve; as a rule, active = well fitted inhibition curve with a large enough effect in the repeat runs (not every such curve was filed as active); inconclusive = weak or mixed curves; inactive = flat fitted curve, though single readings scatter.
Each molecule was assayed against Thyrotropin-releasing hormone receptor (Homo sapiens) (UniProt P34981) (assay: qHTS assay to identify small molecule antagonists of the thyrotropin-releasing hormone receptor (TRHR) signaling pathway (AID 1346877)). Conditions: TRHR-HEK293, TRH-induced calcium fluorescence, antagonist mode; series mostly up to 51.3 µM; activity, negative = inhibition: at the top concentration.
Outline: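 TRHR-expressing HEK293 cells loaded with calcium dye for 2 h at 37 C; compounds pre-incubated 5 min at room temperature before TRH challenge at 1 nM final. Intracellular calcium fluorescence read kinetically for 3 min; 15 concentrations in triplicate.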

Chain of Thyrotropin-releasing hormone receptor (Homo sapiens) (P34981 whole entry, looked up): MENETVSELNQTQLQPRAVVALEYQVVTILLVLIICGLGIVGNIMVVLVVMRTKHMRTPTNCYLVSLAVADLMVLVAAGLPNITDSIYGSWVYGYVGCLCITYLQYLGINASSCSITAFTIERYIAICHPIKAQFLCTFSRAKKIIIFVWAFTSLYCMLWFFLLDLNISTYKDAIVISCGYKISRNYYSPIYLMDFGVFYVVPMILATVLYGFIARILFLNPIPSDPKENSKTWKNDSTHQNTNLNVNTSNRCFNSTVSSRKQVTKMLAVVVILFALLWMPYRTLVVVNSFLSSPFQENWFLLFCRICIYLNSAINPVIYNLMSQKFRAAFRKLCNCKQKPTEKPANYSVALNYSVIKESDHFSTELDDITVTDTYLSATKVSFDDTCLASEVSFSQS

Structure (SMILES)	Potency	activity, negative = inhibition
O=C(O)CC(O)C(=O)O (stereo not given)	inactive	
CCOc1ccc(NC(C)=O)cc1	inactive	
CC(C)C(=O)Nc1ccc([N+](=O)[O-])c(C(F)(F)F)c1	inactive	
COc1ccc(C(Cl)=C(c2ccc(OC)cc2)c2ccc(OC)cc2)cc1	inactive	
O=CC(=O)c1ccccc1		4.97%
O=c1[nH]cc(F)c(=O)[nH]1	inactive	
NS(=O)(=O)c1cc2c(cc1Cl)NCNS2(=O)=O	inactive	
CC(C)NCC(O)c1ccc(O)c(O)c1 (stereo not given)	inactive	
C/C=C/C=C/C(=O)O	inactive	
Nc1c2c(nc3ccccc13)CCCC2	inactive	
O=S1(=O)OC(c2ccc(O)cc2)(c2ccc(O)cc2)c2ccccc21	inactive	
CCCCCCCC(=O)OCC(COC(=O)CCCCCCC)OC(=O)CCCCCCC	inactive	
Cc1c(C(=O)O)c(O)cc2c1C(=O)c1c(O)c([C@@H]3O[C@H](CO)[C@@H](O)[C@H](O)[C@H]3O)c(O)c(O)c1C2=O	inactive	
CCCCCCCCCCCCCCCC[N+](C)(C)Cc1ccccc1	inactive	
Nc1ccc(S(N)(=O)=O)cc1	inactive	
CN(C)CCOC(c1ccccc1)c1ccccc1	inactive	
CCCCOC(=O)c1ccc(O)cc1	inactive	
NC1CCCCC1	inactive	
CNNCc1ccc(C(=O)NC(C)C)cc1	inactive	
OC[C@H]1O[C@H](O[C@]2(CCl)O[C@H](CCl)[C@@H](O)[C@@H]2O)[C@H](O)[C@@H](O)[C@H]1Cl	inactive	

From PubChem BioAssay (Tox21)
